Bioassay records from PubChem BioAssay.
HP1b chromo inh: HTS for Inhibitors of HP1-beta Chromodomain Interactions with Methylated Histone Tails; AlphaScreen HP1-beta / biotin-H3K9me3 peptide binding; Potency, µM (series often up to 114 µM), for the others: top-dose activity change, negative = inhibition, actives largely listed as inhibitors; actives 0.56% (n = 390,000); further: nearly all actives have a fitted effect of over 70% in size
Target sequence (P83916 whole entry, looked up): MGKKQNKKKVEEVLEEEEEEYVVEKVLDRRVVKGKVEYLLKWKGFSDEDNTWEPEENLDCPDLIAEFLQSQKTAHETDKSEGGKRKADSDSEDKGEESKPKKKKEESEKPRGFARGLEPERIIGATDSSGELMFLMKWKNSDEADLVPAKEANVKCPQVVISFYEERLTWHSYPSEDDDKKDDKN
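Compound inhibition of the preformed complex between 50 nM HP1-beta and 50 nM biotinylated H3K9me3 peptide was read by AlphaScreen. Buffer was PBS pH 7.4 with 0.01% Tween-20. Incubations ran 30 min at room temperature, with 10 ug/mL donor/acceptor beads.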
Sfp PPTase inh: qHTS Assay for Inhibitors of Bacillus subtilis Sfp phosphopantetheinyl transferase (PPTase); 4'-phosphopantetheinyl transferase ffp (Bacillus subtilis), Q9F4F7; Biochemical Sfp PPTase activity, qHTS; Potency, µM, inactives show largest response in the series, negative = inhibition, hits mostly inhibitors; actives 3.5% (n = 310,000); AID 1490, 2009;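 further: the enzyme is Sfp with the accession as filed and its product quenches rhodamine fluorescence; 0% = enzyme reaction without inhibitor and -100% = no enzyme wells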
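Compounds were incubated with enzyme (final 15 nM) for 15 min at room temperature before substrate addition started the reaction. Fluorescence at 525 nm excitation, 598 nm emission was recorded immediately and after 30 minutes.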
G9a block: qHTS Assay for Inhibitors of Histone Lysine Methyltransferase G9a. Histone-lysine N-methyltransferase EHMT2 (Homo sapiens), Q96KQ7. G9a H3K9 monomethylation, AlphaScreen, 2 h. Potency, µM (series often up to 102 µM), without a hit: at the highest dose activity, negative = inhibition, usual class: inhibitors. actives 8.8% (n = 350,000). AID 504332, 2011; further: on the % scale 0 is the no-effect control and ±100 the full control effect; nearly all actives have a fitted effect of over 75% in size
Target sequence (Q96KQ7 913-1193 limits assumed): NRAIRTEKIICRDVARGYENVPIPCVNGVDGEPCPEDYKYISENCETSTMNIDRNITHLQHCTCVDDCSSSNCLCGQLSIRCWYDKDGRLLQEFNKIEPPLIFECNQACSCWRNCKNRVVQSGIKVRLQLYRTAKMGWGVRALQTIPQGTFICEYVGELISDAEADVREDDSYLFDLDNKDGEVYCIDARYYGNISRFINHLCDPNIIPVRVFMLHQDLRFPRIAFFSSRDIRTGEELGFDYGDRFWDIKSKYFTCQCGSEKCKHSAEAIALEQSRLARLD
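Step 1: enzyme (final 20 nM) with compound, 15 min RT. Step 2: substrate peptide 500 nM and SAM 20 uM, 2 h RT. Step 3: anti-H3K9me1 antibody and AlphaScreen beads, 10 min, then plate read.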
BAZ2B block: qHTS Assay for Inhibitors of BAZ2B. Bromodomain adjacent to zinc finger domain protein 2B (Homo sapiens), Q9UIF8. AlphaScreen BAZ2B-H3K14Ac peptide displacement. Potency, µM (series often up to 114 µM), without a hit: at the top dose activity change, negative = inhibition, actives largely listed as inhibitors. actives 4.4% (n = 360,000). AID 504333, 2011; further: on the % scale 0 is the no-effect control and ±100 the full control effect; nearly all actives have a fitted effect of over 60% in size
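Multi-concentration screen (max 110 uM) measuring displacement of acetylated histone H3 peptide from BAZ2B by AlphaScreen, using 50 nM protein, 50 nM peptide and 10 ug/mL streptavidin donor plus Ni-chelate acceptor beads.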
JMJD2A Tudor inh: qHTS Assay for Inhibitors of JMJD2A-Tudor Domain; Lysine-specific demethylase 4A (Homo sapiens), O75164; AlphaScreen JMJD2A-Tudor / H3K4me3 peptide binding; Potency, µM (series often up to 114 µM), for the others: at the highest dose activity change, negative = inhibition, usual class: inhibitors; actives 4.4% (n = 390,000); further: on the % scale 0 is the no-effect control and ±100 the full control effect; nearly all actives have a fitted effect of over 50% in size
* hit, by the source's call; ? = inconclusive; · = no result shown; ! = not confirmed by another sample; [ ] = remark or other dose. The list is not random: actives were taken first. Their share in the collection is about 12%. The call rests on the fitted dose curve; in most records, active means well fitted curve in the direction sought with a large enough effect; inconclusive means small, poorly fitted or top-dose-only effect, or another doubt; inactive means no such curve, though single readings can be large; an effect the other way counts as inactive or inconclusive. Potency means the concentration at half of the fitted maximal effect.

SMILES	HP1b chromo inh	Sfp PPTase inh	G9a block	BAZ2B block	JMJD2A Tudor inh
Cc1ccc(OCC(O)CN2CCN(Cc3ccc4c(c3)OCO4)CC2)cc1C (centres undefined)	9%	-5%	-15%[59 µM]	?	-21%
CC(=O)Nc1ccc(S(=O)(=O)N2CCN(c3ccc(C)c(Cl)c3)CC2)cc1	38%	2%	-34%	-18%	-13%
N#Cc1nc(-c2ccccc2)oc1NCc1ccco1	16%	-5%	?	50µM*	-29%
O=C(CSC1=NCCS1)c1ccc(Cl)cc1	46%	?	-47%	·	-4%
CC(C)(C)c1ccc(-n2ncc3c2CCCC3NC(=O)C2(C(N)=O)CC2)cc1 (centres undefined)	1%	1%	13%	-1%	-31%
O=C(Cc1ccccc1F)Nc1nc2ccccc2[nH]1	7%	0%	-27%	-16%	-17%
CCn1c(C)c(C)c2cc(C(=O)NCCc3ccco3)ccc21	-11%	-6%	50µM*	?	?
CCc1ccc2oc(-c3cc(NC(=O)c4cccnc4)cc(C)c3O)nc2c1	38%	·	13%[59 µM]	-4%	-16%
NS(=O)(=O)c1ccc(CCNC(=O)C2COc3ccccc3C2)cc1 (centres undefined)	23%[57 µM]	·	-8%[59 µM]	-9%	-12%
Cn1cnnc1SCC(=O)NN1C(=O)NC(C)(c2ccccc2)C1=O (centres undefined)	26%	5%	22µM*	-30%	-11%
N#C/C(=C/c1ccncc1)c1nc2ccccc2c(=O)[nH]1	26%	-17%	45µM*	-35%	-9%
Cn1c(SCC(=O)NN2C(=O)NC(C)(c3ccccc3)C2=O)nnc1-c1ccncc1 (centres undefined)	8%	·	·	·	-16%
O=C1CC(c2ccccc2)Sc2nc3ccccc3n21 (centres undefined)	60%	9%	?	11%	18%
CCC(CNc1cc(OC)cc2cccnc12)NC1CCCCC1 (centres undefined)	-11%	45µM*	5µM*	?	56µM*
Cc1c(Cl)cccc1Nc1ncccc1C(=O)O	7%	11%	-24%[12.7 µM]	-9%	25µM*!
Cc1ccccc1NC(=S)NCc1ccc2[nH]c3c(c2c1)CCCC3	?	5%	40µM*	40µM*	40µM*
Cc1ccc(Cc2c[nH]c(=S)s2)cc1	-14%	?	7.1µM*	?	?
C=CCNc1nc(-c2ccc3c(c2)OCCO3)cs1	-8%	·	·	·	?
CCn1c(CCCOc2ccc(Cl)cc2Cl)nnc1SCC(=O)Nc1cc(F)ccc1C	21%	15%	12%[59 µM]	2%	-23%
CC1=CC(=C(C#N)C#N)C=C(C)N1CCN1CCN(C(=O)Nc2cccc(Cl)c2)CC1	38%	18%	-6%[59 µM]	-1%	-3%
COc1ccc(O[C@H]2C=C[C@@H](c3ccccc3)O[C@@H]2CO/N=C(\C)CCN2CCc3nc(-c4ccccc4)c(-c4ccccc4)cc3C2)cc1	·	-2%	32µM*	-38%	·
CSc1ccc(S(=O)(=O)NCC(=O)OCC(=O)N2CC(C)CC(C)C2)cc1[N+](=O)[O-] (centres undefined)	-9%	·	50µM*	-9%	-21%
Cc1ccc(NC(=O)CN(C)C(=O)c2cccc(-n3cccc3)c2)cc1	20µM*	·	25µM*	11µM*	?
Nc1nc(=S)c2[nH]c(=S)[nH]c2[nH]1	-16%[57 µM]	·	·	·	3.2µM*
COc1ccc(C(=O)N/N=C(\C)CC(=O)Nc2ccc3c(c2)OCO3)cc1	17%	4%	·	-2%	?
SMILES	HP1b chromo inh	Sfp PPTase inh	G9a block	BAZ2B block	JMJD2A Tudor inh
c1ccc(SCc2nc(-c3cccnc3)no2)cc1	47%	-7%	56%[59 µM]	90%	16%
COc1cc(/C=N/n2c(C)n[nH]c2=S)ccc1OCc1ccc(F)cc1	-3%	-24%	1.3µM*	-15%	79µM*
CCOc1cc(N2CCOCC2)c(OCC)cc1NC(=O)CN1CCC(Cc2ccccc2)CC1	25µM*	-5%	50µM*	32µM*	22µM*
CN(C)CCCNC(=O)/C(=C/c1ccc(-c2ccc([N+](=O)[O-])cc2)o1)NC(=O)c1ccccc1	34%	11%	-4%	-4%	5%
CCc1ccc(Nc2ccc(S(=O)(=O)N3CCOCC3)cc2[N+](=O)[O-])cc1	?	16%	28µM*	11µM*	11µM*
O=C(c1ccccc1Cl)N1CCC(N2CCC(C(=O)N3CCCC3)CC2)CC1	15%	-13%	6%	-6%[57.1 µM]	-23%
N[C@H](Cn1ccc(=O)n(Cc2ccccc2C(=O)O)c1=O)C(=O)O	·	71µM*	·	·	·
O=c1c2c3c(sc2nc(NCCO)n1-c1ccccc1)CCCC3	38%	3%	-18%	-1%	-4%
O=C(Nc1ccccc1C(=O)NCc1ccco1)c1ccccc1	3%	-1%	?	-34%	-28%
CCOc1ccc(S(=O)(=O)N2CCOCC2)cc1NC(=O)Cc1c(F)cccc1Cl	51%	·	-21%	-4%	-4%
Cn1cc(/C=C(\NC(=O)c2ccccc2Cl)C(=O)NCCN2CCOCC2)c2ccccc21	53%	-1%	9%	-17%	-5%
C=CCn1c(-c2ccc(Cl)cc2)cnc1SC(C)C(N)=O (centres undefined)	20%	-4%	10µM*	?	-33%
CCOc1ccc(CC(=N)C2=C(O)CC(C)(C)CC2=O)cc1OCC	34%	4%	13%[59 µM]	6%	9%
C#CCOCCOCCOCCNc1nc(N2CCN(C(=O)[C@H](Cc3cc4ccccc4[nH]3)n3cc([C@@H](N)C(C)CC)nn3)CC2)nc(N2CCN(C(=O)[C@H](Cc3cc4ccccc4[nH]3)n3cc([C@@H](N)CC(C)C)nn3)CC2)n1 (some centres undefined)	·	?	?	35µM*	·
COc1ccc(-n2c(C)nc3c(cnn3-c3ccc(C)c(C)c3)c2=O)cc1Cl	35%	·	-2%[59 µM]	·	-21%
CC(C)(C)c1ccc(-c2nc(C#N)c(N3CCC(C(N)=O)CC3)o2)cc1	?	-21%	?	?	?
O=C(N/N=C/c1ccc(O)cc1O)c1ccncc1	51%	13%	41%	32µM*	56µM*
COc1cccc(NC(=S)NCc2ccc(F)cc2)c1	26%	13%	·	14%	-14%
CCN(CC)/C(Sc1ccccc1)=C(/C(Cl)=C(Cl)Cl)[N+](=O)[O-]	17%	6%	?	-32%	-21%
O=C(CN(c1ccc(Cl)cc1)S(=O)(=O)c1ccc(Cl)c([N+](=O)[O-])c1)NCCc1ccccc1	5%	6%	50µM*	-32%	-20%
